Test results: PubChem BioAssay (NCI)
The panel holds about 83,000 compounds, 20% with a hit somewhere; the sample as a whole holds those more often.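 Note: values are percent growth. 100 is the growth of untreated cells, values between 100 and 0 indicate rising inhibition; between -100 and 0 indicates cell death.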 A number with no mark means an inactive call. The source made the active and inactive calls. How the source made its calls: active means growth percent below 10; inactive means the rest.

How the values were obtained:
Test in all cases: NCI-60 one-dose screen, 48 h (100 = growth as untreated, 0 = no growth, -100 = all killed)
Details in all cases: 10 µM unless noted
[1] = tested on: T-47D breast
[2] = tested on: BT-549 breast
[3] = tested on: MDA-MB-435 melanoma
[4] = tested on: SW-620 colon
[5] = tested on: MCF7 breast
[6] = tested on: HCT-116 colon
[7] = tested on: HCC-2998 colon
[8] = tested on: KM12 colon
[9] = tested on: MDA-MB-468 breast

| Structure (SMILES) | growth [1] | growth [2] | growth [3] | growth [4] | growth [5] | growth [6] | growth [7] | growth [8] | growth [9] |
| --- | --- | --- | --- | --- | --- | --- | --- | --- | --- |
| Cn1cc(-c2nnc(N)nc2-c2c[nH]c3ccc(F)cc23)c2cccnc21 | 40.7% | 34% | -21.8% (active) | 19.3% | 23.6% | 15.1% | 65.8% | 22.3% | 39.1% |
| COc1ccc2oc3c4[nH]c5ccccc5c4c4c(c3c2c1)C(=O)N(C(=O)OC(C)(C)C)C4=O | -7.22% (active) | -44.2% (active) | -26.4% (active) | 6.81% (active) | -25.9% (active) | 1.65% (active) | 23.2% | -18.9% (active) | -22.9% (active) |
| CC(C)CSc1nc(NCCc2c[nH]c3ccccc23)c(C#N)c(-c2ccc(F)cc2)n1 | 24.6% | 72.1% | 59.1% | 38% | 22.5% | 11.3% | 32.5% | 24% | 54.3% |
| COc1ccc(-c2nc(SC(C)C)nc(NCCc3c[nH]c4ccccc34)c2C#N)cc1 | 6.31% (active) | 63% | 53.4% | 32.9% | 7.2% (active) | 7.04% (active) | 32.5% | 25.5% | 30.1% |
| COc1ccc(NC(=O)Cn2c3c(sc2=O)[C@H]2[C@@H](O)[C@@H](O)[C@H](O)[C@@H]2CS3)cc1 | 100% | 110% | 101% | 105% | 93.8% | 103% | 114% | 102% | 107% |
| CCOC(=O)C1=C(N)N(c2ccccc2)C2=C(C(=O)CC(C)(C)C2)C1c1ccccc1Cl (stereo unspecified) | 52% | 78.6% | 73.1% | 74.6% | 56.5% | 41.3% | 85.6% | 58.4% | 50.2% |
| N/N=C(\N)c1c(N)nc(=S)[nH]c1-c1ccc(Cl)cc1Cl | 92.6% | 100% | 111% | 106% | 95.6% | 113% | 103% | 105% | 110% |
| CCCCSc1nc(NCCc2c[nH]c3ccccc23)c(C#N)c(-c2ccc(OC)cc2)n1 | 30.7% | 99.4% | 72.2% | 52.8% | 17.7% | 21.4% | 49.2% | 36.2% | 51.1% |
| CCN1C(=O)/C(=N\N=C(/C)c2ccc3c(c2)Nc2ccccc2S3)c2cc(Cl)ccc21 | 34.3% | 48.8% | 29.6% | 85.9% | 17.6% | 48.8% | 102% | 47.3% | 9.33% (active) |
| COc1ccc(NC(=O)Cn2c(O)c(N=Nc3ccc(S(N)(=O)=O)cc3)c3ccccc32)cc1 | 66.5% | 15.8% | 53% | 25.2% | 31.2% | 3.37% (active) | 18% | 26.3% | 22.3% |
| CCCCSc1nc(Nc2ccc(C(C)=O)cc2)c(C#N)c(-c2ccc(OC)cc2)n1 | 64.3% | 75.3% | 75.4% | 63.2% | 65.4% | 32.5% | 98.4% | 95.3% | 67.5% |
| O=C1NC(=O)c2c1c1c3cc(Br)ccc3[nH]c1c1oc3ccc(F)cc3c21 | -20.1% (active) | 15.1% | 33.7% | 3.59% (active) | -47.5% (active) | 0.579% (active) | -9.47% (active) | 15.1% | -51.8% (active) |
| O=c1onc(-c2cc3ccccc3nc2Cl)n1-c1cccc2ccccc12 | 3.09% (active) | 28.5% | -11.8% (active) | 29.7% | 21.4% | 40.2% | 71.1% | 44.2% | -25.2% (active) |
| COc1ccc2[nH]c(O)c(N=NC(=O)Cn3c(-c4ccccc4)nc4cc(C)ccc43)c2c1 | 30.3% | -61.7% (active) | 43.7% | 47.2% | 33% | -72.7% (active) | 18.9% | 47.3% | 34.4% |
